Inconclusive results are not listed. Active and inactive are the calls of the source. The calls were made as follows, unless noted: active = hit-call score of the fitted dose curve at least 0.9, where 1 is the maximum; inactive = score below 0.9.
What was measured:
[1] = CCTE_Shafer_MEA_dev_LDH: CCTE's Lactate Dehydrogenase Assay for Cytotoxicity in the Neural Network Formation Assay, Shafer Lab (AID 2284068; active = hit-call score of the fitted dose curve at least 0.9, where 1 is the maximum;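 also: exposure for twelve days from plating with re-dosing on DIV 5 and 9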)
Outline: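 Primary rat cortical neurons were plated on PEI/laminin MEA plates and exposed from day 0 for twelve days, with compound renewed at DIV 5 and 9. Cytotoxicity was determined by spectrophotometric LDH assay relative to DMSO.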

[2] = CCTE_Shafer_MEA_dev_mutual_information_norm: CCTE's Neural Network Formation Assay for Mutual Information Normalization, Shafer Lab (AID 2284091)
Outline: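 Exposure of primary rat cortical neurons began at plating and ran to DIV 12, with full media and treatment renewal after DIV 5 and 9 recordings. Mutual information AUC (DIV 5–12) was analysed for loss versus DMSO.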

[3] = CCTE_Shafer_MEA_dev_correlation_coefficient_mean: CCTE's Neural Network Formation Assay for Mean Correlation Coefficient, Shafer Lab (AID 2284093)
Outline: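 Spontaneous activity recorded on days 5, 7, 9 and 12 post-plating; pairwise spike correlations are averaged across active electrodes and collapsed to an area-under-curve. Rat cortical cultures are dosed from plating through 12 days, with compound renewed at media changes.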

[4] = CCTE_Mundy_HCI_Cortical_Synap_Neur_Matur_NeuriteSpotCountPerNeuriteLength: CCTE's Synaptogenesis and Neurite Maturation Assay in rat cortical cells for Neurite Spot Count per Neurite Length, Mundy Lab (AID 2284210)
Outline: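 Neurite-associated synapse density (synaptophysin puncta per unit neurite length) is measured by fluorescence high-content imaging in rat cortical cultures treated from DIV 7 and fixed at DIV 12, with DMSO as negative control.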

[5] = CCTE_Mundy_HCI_Cortical_Synap_Neur_Matur_BPCount: CCTE's Synaptogenesis and Neurite Maturation Assay in rat cortical cells for Branch Point Count, Mundy Lab (AID 2284211)
Outline: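 HCI read-out of branch points from MAP2/synaptophysin/Hoechst immunofluorescence; rat cortical cultures, AraC DIV 5, dosing DIV 7, fixed DIV 12; fit in positive direction vs DMSO baseline.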

[6] = CCTE_Mundy_HCI_Cortical_NOG_NeuriteCount: CCTE's Neurite Outgrowth Assay in rat cortical cells for Neurite Count, Mundy Lab (AID 2284212);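 also: cells fixed about two days after chemical exposure began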
Outline: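 Rat cortical primary cells; compound added 2 h post-plating, 1/10 dilution of working solution. Anti-betaIII-tubulin/AF488 ICC; ArrayScan neurite count vs DMSO.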

[7] = CCTE_Mundy_HCI_Cortical_NOG_NeuriteLength: CCTE's Neurite Outgrowth Assay in rat cortical cells for Neurite Length, Mundy Lab (AID 2284213)
Outline: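 First, rat primary cortical cells were plated and, 2 h later, given test chemical as a 1/10 dilution. Finally, βIII-tubulin immunostaining enabled automated imaging of neurite length.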

[8] = CCTE_Mundy_HCI_Cortical_Synap_Neur_Matur_NeuriteLength: CCTE's Synaptogenesis and Neurite Maturation Assay in rat cortical cells for Neurite Length, Mundy Lab (AID 2284214)
Outline: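 Cultures of rat primary cortical cells received chemical at DIV 7 and were fixed at DIV 12, after glial arrest with AraC at DIV 5. Neurite length was measured by automated imaging of MAP2 immunofluorescence.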

[9] = CCTE_Mundy_HCI_Cortical_Synap_Neur_Matur_NeuriteSpotCountPerNeuron: CCTE's Synaptogenesis and Neurite Maturation Assay in rat cortical cells for Neurite Spot Count per Neuron Count, Mundy Lab (AID 2284215)
Outline: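 Developing rat cortical neurons, with glia suppressed by AraC, are exposed to chemicals from DIV 7 to DIV 12. Automated fluorescence imaging of MAP2-labelled neurites and synaptophysin puncta yields a count per neuron, normalised against DMSO wells.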

[10] = CCTE_Mundy_HCI_Cortical_Synap_Neur_Matur_SynapseCount: CCTE's Synaptogenesis and Neurite Maturation Assay in rat cortical cells for Synapse Count, Mundy Lab (AID 2284218)
Outline: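 Cells were plated, allowed 2 hr to attach, treated with AraC at DIV 5, then exposed to chemicals from DIV 7 until DIV 12. After fixation and MAP2/synaptophysin immunolabelling, synapses per neuron were quantified by automated imaging against DMSO.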

[11] = CCTE_Mundy_HCI_Cortical_Synap_Neur_Matur_NeuriteCount: CCTE's Synaptogenesis and Neurite Maturation Assay in rat cortical cells for Neurite Count, Mundy Lab (AID 2284222);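 also: exposure from day 7 to day 12 in vitro with readout at day 12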
Outline: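 Rat primary cortical cells; AraC added at DIV 5, chemicals dosed with media change at DIV 7 through DIV 12. MAP2/synaptophysin/Hoechst immunostaining, high-content imaging of neurite number; fitted relative to DMSO.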

[12] = CCTE_Mundy_HCI_Cortical_Synap_Neur_Matur_CellBodySpotCount: CCTE's Synaptogenesis and Neurite Maturation Assay in rat cortical cells for Cell Body Spot Count, Mundy Lab (AID 2284223)
Outline: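 Chemicals were applied to AraC-treated rat primary cortical cells at DIV 7 and measured at DIV 12. Fixed cells were labelled for MAP2, synaptophysin and nuclei, and high-content imaging gave cell body synaptophysin spot counts per neuron relative to DMSO.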

[13] = CCTE_Mundy_HCI_Cortical_NOG_BPCount: CCTE's Neurite Outgrowth Assay in rat cortical cells for Branch Point Count, Mundy Lab (AID 2284237)
Outline: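 Measured 50.33 h after dosing, this morphology endpoint uses rat primary cortical cultures labelled for betaIII-tubulin. Branch points are quantified by high-content imaging, with DMSO as negative control and baseline.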

[14] = CCTE_Mundy_HCI_hNP1_Casp3_7: CCTE's Caspase-Glo 3/7 Assay in human neuroprogenitor cells for Apoptosis, Mundy Lab (AID 2284240)
Outline: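 Neuroepithelial-lineage stem cells from WA09 embryonic cells were treated with chemicals after 40–44 h of culture. Twenty-four hours later, caspase-3/7 activation was detected luminescently after a 30 min room-temperature reagent step, with DMSO as baseline.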

[15] = CCTE_Mundy_HCI_iCellGluta_NOG_NeuronCount: CCTE's Neurite Outgrowth Assay in iCellGluta cells for Neuron Count, Mundy Lab (AID 2284340; active = hit-call score of the fitted dose curve at least 0.9, where 1 is the maximum;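 also: cells fixed about 48 h after compound addition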)
Outline: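 Neuron count read by automated high-content imaging of Hoechst 33342 and betaIII-tubulin/Alexa Fluor-488 labelling in human iPSC glutamatergic neurons. Activity fitted relative to DMSO.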

[16] = CCTE_Mundy_HCI_iCellGluta_NOG_NeuriteCount: CCTE's Neurite Outgrowth Assay in iCellGluta cells for Neurite Count, Mundy Lab (AID 2284342; active = hit-call score of the fitted dose curve at least 0.9, where 1 is the maximum;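 also: chemical exposure about 48 hours starting 2 hours after plating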)
[17] = molecular target: Androgen Receptor/SRC-1 Co-activator, AR (gene 367) (UniProt P10275); experiment: OT_AR_ARSRC1_0960: Odyssey Thera (OT) 16-hour HEK293T Protein-Complementation Assay for Androgen Receptor/SRC-1 Co-activator (AID 2283353; active = hit-call score of the fitted dose curve at least 0.9, where 1 is the maximum;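 also: actives raise the signal above DMSO so potency reflects increased AR and SRC-1 complex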)
Androgen Receptor/SRC-1 Co-activator, AR (gene 367), sequence (P10275 whole entry, looked up, the tested form may be a part): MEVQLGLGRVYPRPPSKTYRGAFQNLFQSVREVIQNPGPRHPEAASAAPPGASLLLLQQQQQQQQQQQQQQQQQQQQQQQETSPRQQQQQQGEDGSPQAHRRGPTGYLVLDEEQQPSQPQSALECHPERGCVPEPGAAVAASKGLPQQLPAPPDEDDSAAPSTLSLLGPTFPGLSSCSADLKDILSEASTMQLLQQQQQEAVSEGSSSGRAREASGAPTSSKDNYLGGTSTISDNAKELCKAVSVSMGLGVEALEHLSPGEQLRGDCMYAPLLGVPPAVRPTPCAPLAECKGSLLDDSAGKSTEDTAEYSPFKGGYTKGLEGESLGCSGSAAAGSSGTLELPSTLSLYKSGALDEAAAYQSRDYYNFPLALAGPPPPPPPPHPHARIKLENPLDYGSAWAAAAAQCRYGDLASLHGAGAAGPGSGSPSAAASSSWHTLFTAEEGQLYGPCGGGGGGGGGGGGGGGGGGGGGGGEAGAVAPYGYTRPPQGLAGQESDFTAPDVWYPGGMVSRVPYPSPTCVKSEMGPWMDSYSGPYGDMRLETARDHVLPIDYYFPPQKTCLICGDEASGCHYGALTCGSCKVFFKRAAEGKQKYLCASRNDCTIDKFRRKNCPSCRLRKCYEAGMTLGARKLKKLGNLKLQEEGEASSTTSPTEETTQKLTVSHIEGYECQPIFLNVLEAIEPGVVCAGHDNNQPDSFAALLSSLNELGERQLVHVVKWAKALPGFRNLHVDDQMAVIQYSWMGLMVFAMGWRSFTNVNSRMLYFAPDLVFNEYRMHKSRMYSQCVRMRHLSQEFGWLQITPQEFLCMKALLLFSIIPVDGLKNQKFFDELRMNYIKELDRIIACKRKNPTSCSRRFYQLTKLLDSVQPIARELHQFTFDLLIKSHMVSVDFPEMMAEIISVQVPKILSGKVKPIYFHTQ
Outline: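 Stable HEK293T line carries AR and SRC-1 each linked to a Venus fragment; chemicals are applied for 16 h, cells imaged at two wavelengths, and the 488 nm nucleus/cytoplasm ratio is taken as the signal, rising relative to DMSO.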

[18] = molecular target: Androgen Receptor/SRC-1 Co-activator, AR (gene 367) (UniProt P10275); experiment: OT_AR_ARSRC1_0480: Odyssey Thera (OT) 8-hour HEK293T Protein-Complementation Assay for Androgen Receptor/SRC-1 Co-activator (AID 2283354; active = hit-call score of the fitted dose curve at least 0.9, where 1 is the maximum;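 also: hits raise the complementation signal above DMSO so AC50 marks enhancers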)
Outline: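 After 8 h dosing, stably expressing HEK293T cells with split-Venus AR/SRC-1 fusions were imaged (488, 635nm). The 488nm N/C ratio per image gave the endpoint, analysed in the positive direction against DMSO.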

[19] = molecular target: Agonist Androgen Response Element (ARE), AR (gene 367) (UniProt P10275); experiment: OT_AR_ARELUC_AG_1440: Odyssey Thera (OT) 24-hour CHO-K1 Luciferase Assay for Agonist Androgen Response Element (ARE) (AID 2283379; active = hit-call score of the fitted dose curve at least 0.9, where 1 is the maximum)
Agonist Androgen Response Element (ARE), AR (gene 367), sequence (P10275 whole entry, looked up): as the sequence (P10275 whole entry, looked up, the tested form may be a part) above
Outline: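 Luminescence increase above DMSO, read after a 24 h compound treatment of CHO-K1 cells expressing an androgen response element luciferase reporter, gives the single primary endpoint; concentration-response fitting used the positive direction.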

AR (gene 367) = AR (gene 367) (UniProt P10275); experiment: ACEA_AR_antagonist_80hr: ACEA Biosciences xCELLigence Real-Time Cell Analysis on Androgen Receptor Antagonism for Proliferation (AID 2283787; active = hit-call score of the fitted dose curve at least 0.9, where 1 is the maximum;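 also: 22Rv1 human prostate cancer cells with growth followed by electrical impedance; hits lower the impedance growth signal relative to DMSO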)
AR (gene 367), sequence (P10275 whole entry, looked up): as the sequence (P10275 whole entry, looked up, the tested form may be a part) above
Outline: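 Using 22Rv1 cells held in assay medium, we dosed compounds (100 uM maximum final, 1:4 serial, eight points, 0.5% DMSO at top) and recorded cell-electrode impedance; the 80 hr timepoint was analyzed against DMSO.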

Measured: outcome

CC1(C)S[C@@H]2[C@H](NC(=O)[C@H](N)c3ccccc3)C(=O)N2[C@H]1C(=O)O
inactive: [1] | [2] | [3] | [4] | [5] | [6] | [7] | [8] | [9] | [10] | [11] | [12] | [13] | [14] | [15] | [16]

Cc1cc(C)c(S(=O)(=O)O)cc1N=Nc1cc(S(=O)(=O)O)c2ccccc2c1O
inactive: [17] | [18] | [19] | AR (gene 367)

CN(C)CCC(c1ccc(Cl)cc1)c1ccccn1 (stereo not given)
inactive: [1] | [2] | [3] | [4] | [5] | [6] | [7] | [8] | [9] | [10] | [11] | [12] | [13] | [14] | [15] | [16]

NC(N)=Nc1nc(CSCCC(N)=NS(N)(=O)=O)cs1
inactive: [1] | [2] | [3] | [4] | [5] | [6] | [7] | [8] | [9] | [10] | [11] | [12] | [13] | [14] | [15] | [16]

O=C(c1ccccc1)c1ccccc1O
inactive: [17] | [18] | [19] | AR (gene 367)

CO[Si](CCCNCCN)(OC)OC
inactive: [17] | [18] | [19] | AR (gene 367)

Source: PubChem BioAssay (EPA / NIEHS)
